Most compounds without a hit are left out; they make up all but 1.8% or so of the library.
HUVEC tox TNFa = toxic to HUVEC cells under TNF alpha stimulation; HUVEC TNFalpha-stimulated, Hoechst cell count, imaging; cell count reduction, % at 2 µM; 93,000 compounds, 0.17% hits; AID 848;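 active means cell count reduction exceeding the screen mean by over 5 SD, scaled to untreated wells per plate, cut at about 78% in these data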;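 further: cells counted after 24 h of TNF alpha exposure following the 1 h pretreatment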
NFkB transloc pot = enhances IL-1B driven NFkB nuclear translocation. HUVEC IL-1B NFkB p65 nuclear translocation imaging. activation, % at 2 µM. 94,000 compounds, 0.3% hits;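 active means activation above 40%, about the mean plus 3 SD, also judged a hit on visual image review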;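 further: percent activation is computed from the nuclear over cytoplasmic p65 intensity ratio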
HUVEC tox IL1B = HUVEC cytotoxicity counter-screen, IL-1B stimulated; cell count reduction, % at 2 µM; HUVEC cell count loss, Hoechst imaging; 94,000 compounds, 0.41% hits; AID 845;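 active means cell count reduction more than 3 SD above the screen-wide mean, cut at about 70% in these data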
VCAM1 TNFa inh = reduces TNF alpha induced VCAM1 expression in HUVEC | AID 802 | HUVEC TNFa-induced VCAM-1 immunofluorescence, high-content imaging | inhibition, % at 2 µM | 95,000 compounds, 0.48% hits;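 active means inhibition above the batch mean plus 3 SD, with images confirmed as a hit by eye, cut at about 37% in these data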
NFkB transloc inh = blocks IL-1B driven NFkB nuclear translocation in HUVEC cells | HUVEC IL-1B NFkB p65 nuclear translocation imaging | inhibition, % at 2 µM | 94,000 compounds, 0.43% hits | AID 796;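 active means inhibition above about 30% together with a positive call from visual inspection of the well image, limit read from the data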;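 further: nuclear over cytoplasmic p65 intensity ratio measured by imaging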
E-sel TNF inh = TNF alpha driven E-selectin expression inhibition | inhibition, % at 2 µM | 120,000 compounds, 0.71% hits | HUVEC TNFa-induced E-selectin immunofluorescence, high content;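 active means inhibition above the batch mean plus 3 SD, and confirmed as a hit on visual image review, cut at about 43% in these data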
Each line names hits and unclear results; the compound was inactive in the other large screens.

COC(=O)c1cc2nc(-c3ccc(OC)cc3)cc(C(F)(F)F)n2n1	none
COc1ccc(CNC(=O)c2ccc(NC(=O)CC3SC(N4CCCCC4)=NC3=O)cc2)cc1 (centres undefined)	E-sel TNF inh 77 (no result: NFkB transloc pot, HUVEC tox IL1B, NFkB transloc inh)
O=c1c2[nH]c3ccccc3c2ncn1Cc1cccnc1	NFkB transloc pot 50.1
Cc1cc(-c2ccco2)n(CC(=O)NCc2ccco2)n1	E-sel TNF inh 75.7
O=C(Nc1ccc(Cl)cc1)c1cccs1	none
O=C(c1cccc(C(F)(F)F)c1)N1CCOC12CCN(c1ncc(C(F)(F)F)cc1Cl)CC2	NFkB transloc inh 33 (no result: E-sel TNF inh)
CCCCn1c(N)c(N(CCOC)C(=O)COc2ccc(Cl)cc2)c(=O)[nH]c1=O	none (no result: HUVEC tox TNFa, NFkB transloc pot, HUVEC tox IL1B, VCAM1 TNFa inh, NFkB transloc inh)
Cc1oc2c(C)c(O)ccc2c(=O)c1-c1cnn(-c2ccccc2)c1	E-sel TNF inh 59.2
COc1ccccc1-n1c(=O)oc2ccc(Cl)cc2c1=O	none
COc1ccccc1OCC(=O)NCCNC(=O)COc1ccccc1OC	none
CCOC(=O)N1CCC(N2C(=O)c3ccccc3C2Nc2ccccc2)CC1 (centres undefined)	none (no result: E-sel TNF inh)
O=c1cc(C(Cl)(Cl)Cl)oc2c1ccc1ccccc12	VCAM1 TNFa inh 80.0
CC(C)(C)NC(=O)NC(=O)COC(=O)c1cccc(S(=O)(=O)N2CCCCC2)c1	none (no result: HUVEC tox TNFa, NFkB transloc pot, HUVEC tox IL1B, VCAM1 TNFa inh, NFkB transloc inh)
COCCN(CC(=O)NC1CCCCC1)C(=O)/C=C/C(=O)c1ccc(OC)cc1O	E-sel TNF inh 89 (no result: HUVEC tox TNFa, NFkB transloc pot, HUVEC tox IL1B, VCAM1 TNFa inh, NFkB transloc inh)
O=C(Nc1ccc(N2CCOCC2)cc1)c1ccc2nc(-c3ccco3)c(-c3ccco3)nc2c1	none
O=C(Nc1ccccc1)c1nnsc1S(=O)c1ccc(Cl)cc1 (centres undefined)	VCAM1 TNFa inh 43, E-sel TNF inh 80
Cc1cc(C)c2c(=O)[nH]c(SCC(=O)NCCc3ccccc3)nc2n1	none
CCOC(=O)c1nnc(-c2ccc(C)cc2)nc1Oc1ccccc1Cl	none
N#Cc1sc2nc3c(c(-c4ccco4)c2c1N)CCCC3	none
Cc1c(Cl)cccc1-n1ccnc1SCC(=O)O	HUVEC tox TNFa 78.3, VCAM1 TNFa inh 94.2 (no result: E-sel TNF inh)
COC(=O)c1sccc1NC(=S)N1CCN(c2cc(C)ccc2C)CC1	none (no result: HUVEC tox TNFa, NFkB transloc pot, HUVEC tox IL1B, VCAM1 TNFa inh, NFkB transloc inh)
COC(C(=O)Nc1ccc(S(=O)(=O)Nc2c(C)cccc2C)cc1)c1ccccc1 (centres undefined)	none (no result: HUVEC tox TNFa, NFkB transloc pot, HUVEC tox IL1B, VCAM1 TNFa inh, NFkB transloc inh)
O=C(NC1CCCC1)C(c1ccccc1)N(C(=O)c1ccno1)c1ccccc1 (centres undefined)	HUVEC tox IL1B 73.1, NFkB transloc inh 46.0
Cc1ccc(-n2c(O)c(C=NC3CCS(=O)(=O)C3)c3ccccc3c2=O)cc1C (centres undefined)	NFkB transloc pot 43
Cc1ccc(C2CC2C(=O)NNC(=S)Nc2cccc(Cl)c2)cc1 (centres undefined)	HUVEC tox IL1B 71
c1ccc(Cc2nnc3sc(-c4ccncc4)nn23)cc1	none
CCN(CC)S(=O)(=O)c1ccc(NC(=O)C(C)N(c2ccc(OC)cc2)S(C)(=O)=O)cc1 (centres undefined)	HUVEC tox TNFa 100.0, VCAM1 TNFa inh inconclusive
CCCCCc1ccc(-c2ccc(=O)[nH]n2)cc1	NFkB transloc pot inconclusive, VCAM1 TNFa inh 78.8
O=C(c1cc(S(=O)(=O)N2CCCCC2)c(Cl)cc1N1CCOCC1)N1CCOCC1	none
CCOCCc1nnc(NC(=O)C(CC)c2ccccc2)s1 (centres undefined)	none
Cc1ccc(-c2ccc(=O)n(CC(=O)NCc3ccco3)n2)cc1	none
O=c1[nH]c2ccc(Cl)cc2c(-c2ccccc2)c1N1CCOCC1	none (no result: HUVEC tox TNFa, NFkB transloc pot, HUVEC tox IL1B, VCAM1 TNFa inh, NFkB transloc inh)
CCn1cc(C(=O)OCc2ccccc2)c(=O)c2ccc(C)nc21	none
O=C(C1CCCO1)N1CCN(c2c3c(nc4cc(-c5ccc(F)cc5)nn24)CCC3)CC1 (centres undefined)	E-sel TNF inh 64.7
CN(c1ccccc1C(=O)Nc1ccc(S(=O)(=O)N2CCCCC2)cc1)S(C)(=O)=O	HUVEC tox IL1B 93.9, NFkB transloc inh 99.0
COc1ccccc1C1/C(=C(/O)c2ccc(C)cc2)C(=O)C(=O)N1CCN1CCOCC1 (centres undefined)	E-sel TNF inh 70 (no result: HUVEC tox TNFa, NFkB transloc pot, HUVEC tox IL1B, VCAM1 TNFa inh, NFkB transloc inh)
CCc1cc[n+](CC(=O)Nc2ccc(Cl)cc2Cl)cc1	E-sel TNF inh 76.8 (no result: HUVEC tox TNFa, NFkB transloc pot, HUVEC tox IL1B, VCAM1 TNFa inh, NFkB transloc inh)
Cc1ccc(C)c(/C(O)=C2/C(=O)C(=O)N(CCN3CCOCC3)C2c2ccc(C)o2)c1 (centres undefined)	NFkB transloc pot 107
CC1C/C(=C/c2ccncc2)C(=O)/C(=C/c2ccncc2)C1 (centres undefined)	E-sel TNF inh 99.9 (no result: HUVEC tox TNFa, NFkB transloc pot, HUVEC tox IL1B, VCAM1 TNFa inh, NFkB transloc inh)
CC(C)c1ccccc1NC(=O)c1cccc(NC(=O)c2ccccc2)c1	none
O=C(CCCC(=O)N(CC(=O)NC1CCCC1)C1CCCC1)Nc1ccccn1	none
Clc1cc(Cl)cc(C2=NCCC(c3ccccc3)O2)c1 (centres undefined)	none (no result: HUVEC tox TNFa, NFkB transloc pot, HUVEC tox IL1B, VCAM1 TNFa inh, NFkB transloc inh)
CCCC(=O)N1CCc2cc(OC)c(OC)cc2C1c1cc2cc3c(cc2[nH]c1=O)OCO3 (centres undefined)	none
C=CCC(NCc1ccco1)c1ccc(OC)cc1OC (centres undefined)	NFkB transloc inh 57.9
